Structures are written as SMILES. About 83,000 compounds went through this panel and 20% of them were active in at least one assay; those are over-represented in the sample as a whole.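 Plates (96-well) were seeded with cells, treated with compound at one concentration, and incubated for 48 hours before percent growth was determined.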 Values without a mark were called inactive. The calls were made as follows: active = growth percent below 10; inactive = the rest.

The subject of one test is T-47D breast. Nature of the test: NCI-60 one-dose screen, 48 h (100 = growth as untreated, 0 = no growth, -100 = all killed). Particulars: 10 µM.
As for `COc1ccc(-c2cc3c(nn2)-c2ccccc2C3=O)cc1`, the growth is 77.5%.
With `CCCCC(=O)c1ccc(OC)cc1`, the growth was 110%.
On to `N=c1c(C(=O)OCc2ccccc2)ncc(CCl)n1O`, for which the growth was 93.9%.
In the case of `CCOC(=O)c1ccc(Nc2sc(C(=O)c3cccc([N+](=O)[O-])c3)c(N)c2C#N)cc1`, the growth is 48%.
Still for that read-out and setting: the value for `COC(=O)c1ccccc1N(C)C` was 93.5%; that for `CC1(C(=O)O)NC(C(=O)O)Cc2c1[nH]c1ccccc21` (stereo unspecified) was 95.7%; that for `NCCC(=O)c1ccc(Cl)cc1` was 91.4%.
Consider `CC(=O)/C(Cc1ccccc1)=N/O`, for which the growth is 89.8%.
Same read-out and setting: the value for `Cc1cccc(CO)c1` was 98.8%; that for `CC1(C)/C(=C\CO)C2CCC1C2` (stereo unspecified) was 101%.
In the case of `CC1C(=O)c2ccccc2CC1C(=O)O` (stereo unspecified), the growth is 102%.
Same read-out and setting: the value for `CC12CC3CC1C(C(=O)O2)C3C(=O)O` (stereo unspecified) was 108%; that for `CC(C)CCOC(=O)c1ccccc1` was 99.5%; that for `O=C1C[C@H](c2ccccc2)[C@H](c2ccccc2)C1` was 99.1%.
For `O=c1cc(-c2ccccc2)oc2c1ccc1ccccc12`, the growth is 72%.
On to `O=C(CCl)N1CCN(C/C=C/c2ccccc2)CC1`, for which the growth is 83.8%.
For the compound `COC(=O)c1cccnc1`, the growth is 118%.
On to `CC(=O)NCc1cc(C)c(C)cc1C`, for which the growth is 89%.
For `C#CCSc1nnnn1-c1ccc(Br)c(C)c1`, the growth is 87.6%.
Turning to `C=CCNC(=O)c1ccc(OC)cc1`, the growth is 103%.
Consider `O=C1Cc2ccccc2C(=O)O1`, for which the growth was 108%.
Still for that read-out and setting: the value for `Cc1ccccc1C1N=C2Oc3ccccc3C=C2C(=O)N1` (stereo unspecified) was 48.1%.
Turning to `C/C(=C\c1cc(Cl)ccc1OCC(=O)O)[N+](=O)[O-]`, the growth was 85.9%.
`Cc1cc(Cc2cc(C)c(N)cc2N)c(N)cc1N`: the growth was 83.5%.
On to `CC1Cc2ccccc2O1` (stereo unspecified), for which the growth was 104%.
For `Cc1cc(C)cc(NCCC#N)c1`, the growth is 107%.
In the case of `OCC(O)C(O)C(O)C(O)/C=N/O` (stereo unspecified), the growth is 87.4%.
As to `O=c1cc(-c2ccccc2)[nH]c(=S)[nH]1`, the growth was 107%.
For `Nc1nc(N)c(N=Nc2ccc(C(=O)O)cc2)c(N)n1`, the growth is 100%.
For the compound `c1ccc(CN2COc3c(ccc4c3OCN(Cc3ccccc3)C4)C2)cc1`, the growth is 13.1%.
In the case of `CCOC(=O)C1=C(Nc2ccc(Br)cc2)C(=O)N(CC)C1`, the growth was 107%.
On the same count and under the same terms, the value for `CC(C)=CC(=O)OC(=O)C=C(C)C` was 105%; that for `O=C(O)C(c1ccccc1)C(O)c1ccccc1` (stereo unspecified) was 94.4%; that for `O=C(CN1CCNCC1)N1CCOCC1` was 102%.
For `Nc1ccc(N)c([N+](=O)[O-])c1`, the growth was 91.3%.
Consider `CCOC(=O)c1coc(C(=O)OCC)c1C(=O)OCC`, for which the growth is 117%.
Regarding `COC(=O)/C=C/C(=O)NC(N)=O`, the growth was 95.3%.
Still for that read-out and setting: to `O=[N+]([O-])c1ccc(N=Nc2ccccc2)cc1` belongs 87.4%.

Another test concerns BT-549 breast. The description is as above. Conditions: 10 µM.
With `COc1ccc(-c2cc3c(nn2)-c2ccccc2C3=O)cc1`, the growth is 89.7%.
The same measure, in the same setting: to `CCCCC(=O)c1ccc(OC)cc1` belongs 102%; to `N=c1c(C(=O)OCc2ccccc2)ncc(CCl)n1O`, 80.6%.
For the compound `CCOC(=O)c1ccc(Nc2sc(C(=O)c3cccc([N+](=O)[O-])c3)c(N)c2C#N)cc1`, the growth is 52.9%.
On the same count and under the same terms, the value for `COC(=O)c1ccccc1N(C)C` was 103%.
Consider `CC1(C(=O)O)NC(C(=O)O)Cc2c1[nH]c1ccccc21` (stereo unspecified), for which the growth is 119%.
Turning to `NCCC(=O)c1ccc(Cl)cc1`, the growth is 109%.
On to `CC(=O)/C(Cc1ccccc1)=N/O`, for which the growth was 90.8%.
For `Cc1cccc(CO)c1`, the growth was 106%.
On the same count and under the same terms, the value for `CC1(C)/C(=C\CO)C2CCC1C2` (stereo unspecified) was 102%; that for `CC1C(=O)c2ccccc2CC1C(=O)O` (stereo unspecified) was 105%.
Regarding `CC12CC3CC1C(C(=O)O2)C3C(=O)O` (stereo unspecified), the growth was 122%.
Regarding `CC(C)CCOC(=O)c1ccccc1`, the growth was 102%.
Regarding `O=C1C[C@H](c2ccccc2)[C@H](c2ccccc2)C1`, the growth is 93.7%.
As for `O=c1cc(-c2ccccc2)oc2c1ccc1ccccc12`, the growth is 97.6%.
Same read-out and setting: the value for `O=C(CCl)N1CCN(C/C=C/c2ccccc2)CC1` was 94%; that for `COC(=O)c1cccnc1` was 85.5%.
With `CC(=O)NCc1cc(C)c(C)cc1C`, the growth is 100%.
As for `C#CCSc1nnnn1-c1ccc(Br)c(C)c1`, the growth is 103%.
As to `C=CCNC(=O)c1ccc(OC)cc1`, the growth was 106%.
Regarding `O=C1Cc2ccccc2C(=O)O1`, the growth is 101%.
With `Cc1ccccc1C1N=C2Oc3ccccc3C=C2C(=O)N1` (stereo unspecified), the growth was 27.2%.
As for `C/C(=C\c1cc(Cl)ccc1OCC(=O)O)[N+](=O)[O-]`, the growth is 117%.
The same measure, in the same setting: to `Cc1cc(Cc2cc(C)c(N)cc2N)c(N)cc1N` belongs 98.3%; to `CC1Cc2ccccc2O1` (stereo unspecified), 134%; to `Cc1cc(C)cc(NCCC#N)c1`, 123%.
As to `OCC(O)C(O)C(O)C(O)/C=N/O` (stereo unspecified), the growth was 91.5%.
In the case of `O=c1cc(-c2ccccc2)[nH]c(=S)[nH]1`, the growth was 97.5%.
For `Nc1nc(N)c(N=Nc2ccc(C(=O)O)cc2)c(N)n1`, the growth was 97%.
On the same count and under the same terms, the value for `c1ccc(CN2COc3c(ccc4c3OCN(Cc3ccccc3)C4)C2)cc1` was 12.6%; that for `CCOC(=O)C1=C(Nc2ccc(Br)cc2)C(=O)N(CC)C1` was 86.9%; that for `CC(C)=CC(=O)OC(=O)C=C(C)C` was 105%.
Turning to `O=C(O)C(c1ccccc1)C(O)c1ccccc1` (stereo unspecified), the growth is 110%.
`O=C(CN1CCNCC1)N1CCOCC1`: the growth is 113%.
As for `Nc1ccc(N)c([N+](=O)[O-])c1`, the growth was 96.9%.
With `CCOC(=O)c1coc(C(=O)OCC)c1C(=O)OCC`, the growth was 119%.
Same read-out and setting: the value for `COC(=O)/C=C/C(=O)NC(N)=O` was 99.4%.
Turning to `O=[N+]([O-])c1ccc(N=Nc2ccccc2)cc1`, the growth is 87.2%.

The record behind these values is PubChem BioAssay (NCI).
